Experimental data as given in PubChem BioAssay.

Test: basal MM1S mitochondrial membrane potential changes, profiling panel, cell-based, JC-1 fluorescence, 24 h, 100 nL compound (AID 1170); note: test concentration not given here
Settings: higher = more signal

SMILES	z-score
CO[C@H]1O[C@H](CO)[C@@H](OC(=O)Nc2ccc(C(F)(F)F)cc2)[C@H](OC(=O)Nc2ccc3c(c2)OCO3)[C@@H]1OC(=O)Nc1ccc2c(c1)OCO2	-1.36
COCCOC(=O)N1C(=O)[C@@]2(c3cc(C#Cc4ccc(OC)cc4)ccc31)[C@H](c1ccc(O)cc1)N1[C@H](c3ccccc3)[C@H](c3ccccc3)OC(=O)[C@H]1[C@@H]2C(=O)N1CCc2cc(OC)c(OC)cc2C1	0.108
CCC(CC)C(O)C1C=CC2C(=O)NC(=O)C2N1Nc1ccccn1 (stereo not given)	-0.138
CN1C(=O)C2C=CC(C(O)C3CC=CCC3)N(N(c3ccccc3)c3ccccc3)C2C1=O (stereo not given)	-0.711
COc1cc2c(cc1OC)CN(C(=O)[C@H]1[C@@H]3C(=O)O[C@@H](c4ccccc4)[C@@H](c4ccccc4)N3[C@@H](c3ccc(O)cc3)[C@]13C(=O)Nc1ccc(C#CCCO)cc13)CC2	0.0874
CCN(CC)c1ccc(N2CC=CC34O[C@@H]5C=CCCOC(=O)C5[C@H]3C(=O)N(CCCCCCO)[C@@H]4C2=O)cc1 (stereo not given in full)	-0.585
Cc1ccc(S[C@]2(C(=O)O)CC(=O)N(C(C)C)[C@@H]2c2ccc(CO)cc2I)cc1	-0.56
C=CCNC(=O)[C@H]1[C@@H]2C(=O)O[C@@H](c3ccccc3)[C@@H](c3ccccc3)N2[C@@H](c2ccccc2OCCO)[C@]12C(=O)Nc1ccc(C#CCCO)cc12	-0.31
C=C(CC1([C@@H](NP(=O)(c2ccccc2)c2ccccc2)[C@H]2C[C@@H]2CCCC)CC1)c1ccccc1	-1.92
O=C1C[C@@](C(=O)NCCN2CCOCC2)(c2ccc([N+](=O)[O-])cc2)[C@@H](c2ccc(CO)cc2)N1CC12CC3CC(CC(C3)C1)C2	-0.615
CC(C)[Si](C#Cc1ccc(Oc2ccccc2)cc1)(O[Si](C#Cc1ccc(Oc2ccccc2)cc1)(C(C)C)C(C)C)C(C)C	-0.00729
O=C(NCCO)C1=C[C@H](Oc2ccccc2I)[C@@H](O)[C@H](N(Cc2ccco2)C(=O)Cc2ccccc2)C1	0.559
COc1ccc(C#Cc2ccc3c(c2)[C@]2(C(=O)N3)[C@H](C(=O)Nc3nc4ccccc4s3)[C@H]3C(=O)O[C@H](c4ccccc4)[C@H](c4ccccc4)N3[C@@H]2c2ccc(O)cc2)cc1	-1.18
C=CCOC(=O)[C@H]1[C@@H]2C(=O)O[C@@H](c3ccccc3)[C@@H](c3ccccc3)N2[C@@H](c2ccc(OCCOC(=O)[C@@H]3C[C@@H]4C(=O)N[C@@H](CCCCNC(C)=O)C(=O)N4[C@@H]3c3ccc(O)cc3)cc2)[C@]12C(=O)Nc1ccccc12	-0.95
COC(=O)[C@H](Cc1ccccc1)N[C@@H](/C=C/C1CC1)[C@H](O)Cc1ccccc1	-0.594
CC(C)N1C(=O)[C@@]2(Cc3ccccc31)c1ccccc1C(=O)N(Cc1ccccc1Cl)[C@H]2c1ccc(CO)cc1	-1.76
COC(=O)c1c(CC[C@@H](CO)NC(=O)NCCn2cc(C3(O)CCCC3)nn2)oc(C(C)=O)c1C(=O)OC	-0.152
Cc1ccc(S[C@]2(C(=O)NCCCN(C)C)CC(=O)N(Cc3cc(C(F)(F)F)cc(C(F)(F)F)c3)[C@@H]2c2ccc(CO)cc2)cc1	0.339
CCOC(=O)C1=C[C@@H](C(C)(C)C)N(S(=O)(=O)c2ccc(C)cc2)[C@H]1c1ccc(F)cc1	-0.781
COc1cc2c(cc1OC)CN(C(=O)[C@H]1[C@@H]3C(=O)O[C@@H](c4ccccc4)[C@@H](c4ccccc4)N3[C@@H](c3ccc(O)cc3)[C@]13C(=O)Nc1ccccc13)CC2	-0.594
COC(=O)C(CC#Cc1ccc2c(c1)[C@]1(C(=O)N2)[C@H](c2ccc(OCCO)cc2)N2[C@H](c3ccccc3)[C@H](c3ccccc3)OC(=O)[C@H]2[C@@H]1C(=O)Nc1nc2ccccc2s1)C(=O)OC	-1.29
COCCOC(=O)N1C(=O)[C@@]2(c3cc(C#CCCO)ccc31)[C@H](C(=O)N1CCCCCCC1)[C@H]1C(=O)O[C@H](c3ccccc3)[C@H](c3ccccc3)N1[C@@H]2c1ccc(OCCO)cc1	-1.02
C[N+](C)(C)CCCCCCNC(=O)[C@@H]1C[C@@H]2C(=O)N[C@@H](Cc3ccccc3)C(=O)N2[C@@H]1c1cccc(OCCO)c1	-0.544
CC(=O)n1cc(C(O)C2C=CC3C(=O)N(c4ccccc4)C(=O)C3N2Nc2ccc([N+](=O)[O-])cc2)c2ccccc21 (stereo not given)	0.0885
COC(=O)[C@]1(CCC(=O)OC(C)(C)C)N=C(c2ccc(OCCCO)cc2)O[C@@H]1c1ccccc1CN=[N+]=[N-]	-2.7
